# Source: PubChem BioAssay (EPA / NIEHS)
# “And” between values parts separate entries of the source, which are not always exact repeats. Equal values may be shown once. Inconclusive results are not listed. Where a structure was tested more than once in an assay, its records may differ in their call. The source made the active and inactive calls. How the source made its calls, unless noted: active means hit-call score of the fitted dose curve at least 0.9, where 1 is the maximum; inactive means score below 0.9.
# Tests used:
# [1] = read-out: succinate dehydrogenase complex iron sulfur subunit B (SDHB), SDHB (gene 6390); experiment: LTEA_HepaRG_SDHB: Life Technologies and Expression Analysis (LTEA) Assay for succinate dehydrogenase complex iron sulfur subunit B (SDHB) using HepaRG (AID 2283528); settings: mRNA level, 48 h; actives raise or lower the signal
# Outline: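 SDHB transcript level read by TaqMan qRT-PCR, housekeeping-normalised (ACTB, GAPDH, POLR2A), after 48 h chemical treatment of plated HepaRG cells; eight concentrations top 100 uM, half-log steps, 0.5% DMSO, duplicates; fitted both directions against DMSO.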
# [2] = read-out: Signal transducer and activator of transcription 3 (Homo sapiens) (UniProt P40763); experiment: LTEA_HepaRG_STAT3: Life Technologies and Expression Analysis (LTEA) Assay for Signal transducer and activator of transcription (STAT3) using HepaRG (AID 2283529); settings: mRNA level, 48 h; actives raise or lower the signal
# Outline: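 STAT3 transcript quantified by qRT-PCR against three housekeeping genes (ACTB, GAPDH, POLR2A), fitted both directions relative to DMSO. HepaRG cultures exposed 48 h to eight half-log concentrations, top 100 uM, 0.5% DMSO, serum-free induction medium.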
# [3] = read-out: solute carrier (SLCO1B1), SLCO1B1 (gene 10599); experiment: LTEA_HepaRG_SLCO1B1: Life Technologies and Expression Analysis (LTEA) Assay for solute carrier (SLCO1B1) using HepaRG (AID 2283530); settings: mRNA level, 48 h; actives raise or lower the signal
# Outline: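 HepaRG, serum-free induction medium, 48 h dosing, 8-pt half-log from 100 uM, 0.5% DMSO vehicle, duplicates. Readout: SLCO1B1 mRNA, qRT-PCR, ACTB/GAPDH/POLR2A normalization; up or down fit vs DMSO.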
# [4] = read-out: sulfotransferase 2A1 (SULT2A1), SULT2A1 (gene 6822); experiment: LTEA_HepaRG_SULT2A1: Life Technologies and Expression Analysis (LTEA) Assay for sulfotransferase 2A1 (SULT2A1) using HepaRG (AID 2283531); settings: mRNA level, 48 h; actives raise or lower the signal
# Outline: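 Transcript levels of SULT2A1, quantified by qRT-PCR and normalized to three housekeeping genes, serve as the readout. Human HepaRG cultures receive test chemicals for 48 h at up to 100 uM in half-log steps, with 0.5% DMSO vehicle.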
# [5] = read-out: Transforming Growth Factor (TGFA), TGFA (gene 7039); experiment: LTEA_HepaRG_TGFA: Life Technologies and Expression Analysis (LTEA) Assay for Transforming Growth Factor (TGFA) using HepaRG (AID 2283532); settings: mRNA level, 48 h; actives raise or lower the signal
# Outline: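 TGFA transcript quantified by qRT-PCR (Fluidigm arrays) against three housekeeping genes, after 48 hours chemical treatment of HepaRG cells. Top concentration 100 uM with half-log dilutions, 8 points, duplicates, 0.5% DMSO.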
# [6] = read-out: Transforming Growth Factor (TGFB1), TGFB1 (gene 7040); experiment: LTEA_HepaRG_TGFB1: Life Technologies and Expression Analysis (LTEA) Assay for Transforming Growth Factor (TGFB1) Transporter using HepaRG (AID 2283533); settings: mRNA level, 48 h; actives raise or lower the signal
# Outline: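 HepaRG, 48 h post-plating, switched to serum-free induction medium; chemicals 100 uM top, half-log, 8 pts, 0.5% DMSO, dup; 48 h exposure; RNA → Fluidigm TaqMan qRT-PCR; norm ACTB/GAPDH/POLR2A; bidirectional fit vs DMSO.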
# [7] = read-out: TIMP1, TIMP1 (gene 7076); experiment: LTEA_HepaRG_TIMP1: Life Technologies and Expression Analysis (LTEA) Assay for TIMP1 using HepaRG (AID 2283534); settings: mRNA level, 48 h; actives raise or lower the signal;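 further: TaqMan qRT-PCR signal normalized to ACTB GAPDH and POLR2A housekeeping genes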
# Outline: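 Readout is TIMP1 mRNA level measured by qRT-PCR and normalized to three housekeeping genes. Human HepaRG cells were treated for 48 h in duplicate at eight concentrations up to 100 uM (0.5% DMSO); gain or loss fitted against DMSO.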
# [8] = read-out: Tumor necrosis factor receptor 1 (TNFRSF1A), TNFRSF1A (gene 7132); experiment: LTEA_HepaRG_TNFRSF1A: Life Technologies and Expression Analysis (LTEA) Assay for Tumor necrosis factor receptor 1 (TNFRSF1A) using HepaRG (AID 2283535); settings: mRNA level, 48 h; actives raise or lower the signal
# Outline: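 Read-out is TNFRSF1A transcript level by TaqMan qRT-PCR, normalized to three housekeeping genes, scored as gain or loss of signal versus 0.5% DMSO. Human HepaRG cells received test chemicals for 48 h at up to 100 uM (half-log series).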
# [9] = read-out: Thyroid Hormone Responsive (THRSP), THRSP (gene 7069); experiment: LTEA_HepaRG_THRSP: Life Technologies and Expression Analysis (LTEA) Assay for Thyroid Hormone Responsive (THRSP) using HepaRG (AID 2283536); settings: mRNA level, 48 h; actives raise or lower the signal
# Outline: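 THRSP transcript quantified by Fluidigm qRT-PCR against three housekeeping genes after 48 h chemical exposure of HepaRG cells in serum-free induction medium; eight-point half-log series, top 100 uM, 0.5% DMSO vehicle, duplicate wells.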
# [10] = read-out: Cellular tumor antigen p53 (Homo sapiens) (UniProt P04637); experiment: LTEA_HepaRG_TP53: Life Technologies and Expression Analysis (LTEA) Assay for Tumor Protein P53 (TP53) using HepaRG (AID 2283537); settings: mRNA level, 48 h; actives raise or lower the signal
# Outline: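 TP53 transcript measured by qRT-PCR, normalized to three housekeeping genes, after 48 h treatment of human HepaRG cultures with chemicals from 100 uM downward in half-log steps (0.5% DMSO vehicle, serum-free induction medium). Up- or down-regulation fitted against DMSO.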
# [11] = read-out: UDP glucuronosyltransferase (UGT1A1), UGT1A1 (gene 54658); experiment: LTEA_HepaRG_UGT1A1: Life Technologies and Expression Analysis (LTEA) Assay for UDP glucuronosyltransferase (UGT1A1) using HepaRG (AID 2283538); settings: mRNA level, 48 h; actives raise or lower the signal
# Outline: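 UGT1A1 transcript level, measured by qRT-PCR with three housekeeping genes for normalization, after 48 h treatment of human HepaRG cells (0.5% DMSO, duplicates, up to 100 uM, half-log steps, 8 points). Curves fit both directions against DMSO baseline.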
# [12] = read-out: X-box binding protein 1 (XBP1), XBP1 (gene 7494); experiment: LTEA_HepaRG_XBP1: Life Technologies and Expression Analysis (LTEA) Assay for X-box binding protein 1 (XBP1) using HepaRG (AID 2283540); settings: mRNA level, 48 h; actives raise or lower the signal
# Outline: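 Transcript levels of XBP1, measured by qRT-PCR and normalised to three housekeeping genes, were fitted bidirectionally relative to 0.5% DMSO controls. Human HepaRG cells received eight-point half-log dilutions from 100 uM for 48 h.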
# [13] = LTEA_HepaRG_LDH_cytotoxicity: Cytotoxicity Assessment in the Life Technologies and Expression Analysis (LTEA) Assay (AID 2283563; active means hit-call score of the fitted dose curve at least 0.9, where 1 is the maximum)
# Outline: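 Cells were thawed and plated for 48 h. Medium was then replaced with serum-free induction medium. Chemicals (8 half-log points, maximum 100 uM, 0.5% DMSO) were added in duplicate for 48 h, after which spent medium was assayed for LDH.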
# [14] = target: Cellular tumor antigen p53 (Homo sapiens) (UniProt P04637); experiment: TOX21_p53_BLA_p2_ratio: Tox21 HCT-116 p53 Agonism Beta-lactamase Assay, Ratio, Phase 2 (AID 2283592; active means hit-call score of the fitted dose curve at least 0.9, where 1 is the maximum)
# Outline: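 Plated HCT116 p53-bla cells (4000/well) received compound after 5 h, then 16 h at 37C/5% CO2. CCF4-AM added, 2 h RT. Ratio of 460 to 530 nm emission taken as the p53 reporter signal.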
# [15] = TOX21_p53_BLA_p3_viability: Viability Assessment in the Tox21 HCT-116 p53 Agonism Beta-lactamase Assay, Phase 3 (AID 2283593; active means hit-call score of the fitted dose curve at least 0.9, where 1 is the maximum;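 further: cells exposed to compound for 16 h before reading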)
# Outline: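 Cellular ATP was quantified by CellTiter-Glo luminescence, read after 30 min at room temperature. Beforehand, HCT116 cells (4000/well) received compound 5 h post-seeding, 217-fold diluted from DMSO, then incubated 16 h at 37C.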
# [16] = target: Cellular tumor antigen p53 (Homo sapiens) (UniProt P04637); experiment: TOX21_p53_BLA_p3_ratio: Tox21 HCT-116 p53 Agonism Beta-lactamase Assay, Ratio, Phase 3 (AID 2283596; active means hit-call score of the fitted dose curve at least 0.9, where 1 is the maximum)
# Outline: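 Cells were seeded at 4000/well, rested 5 h at 37C, then dosed with DMSO compound solutions (217-fold dilution) for 16 h. CCF4-AM substrate was loaded for 2 h at room temperature, and the 460/530 nm emission ratio was fitted for gain of signal versus DMSO.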
# [17] = TOX21_p53_BLA_p4_viability: Viability Assessment in the Tox21 HCT-116 p53 Agonism Beta-lactamase Assay, Phase 4 (AID 2283597; active means hit-call score of the fitted dose curve at least 0.9, where 1 is the maximum;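 further: hits lower the luminescence signal meaning cytotoxicity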)
# Outline: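 Readout: ATP luminescence (CellTiter-Glo), measured 30 min after reagent addition at RT. The reagent followed a 2 h CCF4-AM incubation, and the cells had been exposed to compound for 16 h at 37C.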
# [18] = read-out: UDP glucuronosyltransferase (UGT1A6), UGT1A6 (gene 54578); experiment: LTEA_HepaRG_UGT1A6: Life Technologies and Expression Analysis (LTEA) Assay for UDP glucuronosyltransferase (UGT1A6) using HepaRG (AID 2283539); settings: mRNA level, 48 h; actives raise or lower the signal
# Outline: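 HepaRG, 48 h post-plating switch to serum-free induction medium; chemical 48 h, 100 uM top, half-log x8, duplicate, 0.5% DMSO. Phenobarbital 1mM induction control. UGT1A6 mRNA by TaqMan qRT-PCR; gain/loss fit vs DMSO.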
# [19] = ATG_XTT_Cytotoxicity: Cytotoxicity Assessment in the Attagene TRANS-FACTORIAL HepG2 Assay (AID 2283584; active means hit-call score of the fitted dose curve at least 0.9, where 1 is the maximum)
# Outline: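 Cells: human HepG2, transiently transfected with MRTU reporter constructs. Exposure 24 h. Readout: XTT, cell number. Baseline/neg ctrl DMSO; loss-of-signal scored.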
# [20] = TOX21_p53_BLA_p2_viability: Viability Assessment in the Tox21 HCT-116 p53 Agonism Beta-lactamase Assay, Phase 2 (AID 2283591; active means hit-call score of the fitted dose curve at least 0.9, where 1 is the maximum;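 further: compound exposure lasted 16 h at 37 °C; actives lower the ATP signal meaning cytotoxicity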)
# Outline: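 Cytotoxicity readout: CellTiter-Glo ATP luminescence, 30 min at room temperature, after the beta-lactamase read. Cells were HCT116 exposed 16 h at 37C to compounds pin-transferred at 217-fold dilution from DMSO stocks.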
# Sequence of Cellular tumor antigen p53 (Homo sapiens) (P04637 whole entry, looked up): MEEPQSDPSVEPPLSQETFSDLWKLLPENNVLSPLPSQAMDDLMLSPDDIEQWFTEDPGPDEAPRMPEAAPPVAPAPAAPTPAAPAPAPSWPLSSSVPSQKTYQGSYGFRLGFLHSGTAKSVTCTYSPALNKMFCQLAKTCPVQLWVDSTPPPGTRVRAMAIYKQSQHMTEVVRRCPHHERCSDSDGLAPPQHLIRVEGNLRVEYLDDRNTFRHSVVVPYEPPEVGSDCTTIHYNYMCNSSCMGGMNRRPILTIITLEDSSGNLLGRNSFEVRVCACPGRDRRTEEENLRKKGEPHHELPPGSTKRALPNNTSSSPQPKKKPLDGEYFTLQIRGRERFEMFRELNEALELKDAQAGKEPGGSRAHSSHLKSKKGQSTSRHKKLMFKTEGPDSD
# Sequence of Signal transducer and activator of transcription 3 (Homo sapiens) (P40763 whole entry, looked up): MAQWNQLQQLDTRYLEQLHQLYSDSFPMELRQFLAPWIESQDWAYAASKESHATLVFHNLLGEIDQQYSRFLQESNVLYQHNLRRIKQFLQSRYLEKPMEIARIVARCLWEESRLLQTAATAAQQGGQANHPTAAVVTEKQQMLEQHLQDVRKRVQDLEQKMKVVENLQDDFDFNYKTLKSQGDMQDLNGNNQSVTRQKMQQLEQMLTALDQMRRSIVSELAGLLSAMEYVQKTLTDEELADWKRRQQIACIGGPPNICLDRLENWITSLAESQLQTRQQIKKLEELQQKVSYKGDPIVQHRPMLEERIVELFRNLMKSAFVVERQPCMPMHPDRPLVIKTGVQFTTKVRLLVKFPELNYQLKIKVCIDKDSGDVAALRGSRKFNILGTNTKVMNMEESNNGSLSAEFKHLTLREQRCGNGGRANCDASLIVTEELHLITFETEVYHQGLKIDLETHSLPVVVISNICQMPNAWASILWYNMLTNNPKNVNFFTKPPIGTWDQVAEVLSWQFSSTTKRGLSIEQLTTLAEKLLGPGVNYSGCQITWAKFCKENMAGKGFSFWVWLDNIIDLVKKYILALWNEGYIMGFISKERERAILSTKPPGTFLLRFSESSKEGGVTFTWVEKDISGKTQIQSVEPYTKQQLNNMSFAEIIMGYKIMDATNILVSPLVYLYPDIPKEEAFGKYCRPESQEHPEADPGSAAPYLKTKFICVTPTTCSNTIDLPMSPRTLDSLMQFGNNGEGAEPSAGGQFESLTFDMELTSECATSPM
structure (smiles),measurement,setting,value
CNC(=O)[C@H]1O[C@@H](n2cnc3c(NCc4cc(Cl)ccc4OCc4cc(C)no4)ncnc32)[C@H](O)[C@@H]1N,outcome,[1],inactive
same,outcome,[2],inactive
same,outcome,[3],inactive
same,outcome,[4],inactive
same,outcome,[5],inactive
same,outcome,[6],inactive
same,outcome,[7],inactive
same,outcome,[8],inactive
same,outcome,[9],inactive
same,outcome,[10],inactive
same,outcome,[11],inactive
same,outcome,[12],inactive
same,outcome,[13],inactive
same,outcome,[14],inactive
same,outcome,[15],inactive
same,outcome,[16],inactive
same,outcome,[17],inactive
FC(F)(F)C(F)(F)C(F)(F)C(F)(F)C(F)(F)C(F)(F)CCI,outcome,[1],inactive
same,outcome,[2],inactive
same,outcome,[3],inactive
same,outcome,[4],inactive
same,outcome,[5],inactive
same,outcome,[6],inactive
same,outcome,[7],inactive
same,outcome,[8],inactive
same,outcome,[9],inactive
same,outcome,[10],inactive
same,outcome,[18],inactive
same,outcome,[13],inactive
same,outcome,[19],inactive
same,outcome,[14],inactive
same,outcome,[15],inactive
same,outcome,[16],inactive
Cc1c(C(=O)O)c(O)cc2c1C(=O)c1c(O)c([C@@H]3O[C@H](CO)[C@@H](O)[C@H](O)[C@H]3O)c(O)c(O)c1C2=O,outcome,[1],inactive
same,outcome,[2],inactive
same,outcome,[3],inactive
same,outcome,[4],inactive
same,outcome,[5],inactive
same,outcome,[6],inactive
same,outcome,[7],inactive
same,outcome,[8],inactive
same,outcome,[9],inactive
same,outcome,[10],inactive
same,outcome,[18],inactive
same,outcome,[19],inactive
same,outcome,[20],inactive
same,outcome,[14],inactive
same,outcome,[15],inactive
same,outcome,[16],inactive
same,outcome,[17],inactive
NC(=O)Cn1c(=O)cc(CCN2CCN(c3nccc4sccc34)CC2)c2ccc(F)cc21,outcome,[1],inactive
same,outcome,[2],inactive
same,outcome,[3],inactive
same,outcome,[4],inactive
same,outcome,[5],inactive
same,AC50,[6],39.1 µM (active)
same,outcome,[7],inactive
same,outcome,[8],inactive
same,AC50,[9],50 µM (active)
same,AC50,[10],50 µM (active)
same,AC50,[12],77 µM (active)
same,outcome,[13],inactive
same,outcome,[14],inactive
same,outcome,[15],inactive
same,outcome,[17],inactive
CCCCN(CCCC)CCCC,outcome,[1],inactive
same,outcome,[2],inactive
same,outcome,[3],inactive
same,outcome,[4],inactive
same,outcome,[5],inactive
same,outcome,[6],inactive
same,outcome,[7],inactive
same,outcome,[8],inactive
same,outcome,[9],inactive
same,outcome,[10],inactive
same,outcome,[13],inactive
same,outcome,[19],inactive
same,outcome,[20],inactive
same,outcome,[14],inactive
same,outcome,[16],inactive
same,outcome,[17],inactive
O=c1[nH]cc(F)c(=O)[nH]1,outcome,[1],inactive
same,outcome,[2],inactive
same,outcome,[3],inactive
same,outcome,[4],inactive
same,outcome,[5],inactive
same,outcome,[6],inactive
same,outcome,[7],inactive
same,outcome,[8],inactive
same,AC50,[9],51 µM (active)
same,outcome,[10],inactive
same,outcome,[13],inactive
same,outcome,[19],inactive
same,AC50,[20],1.34 µM (active) and 1.39 µM (active)
same,outcome,[20],inactive
same,AC50,[14],2.4 µM (active) and 1.97 µM (active) and 4.59 µM (active)
same,AC50,[15],882 nM (active) and 2.38 µM (active)
same,outcome,[15],inactive
same,AC50,[16],2.99 µM (active) and 2.3 µM (active) and 5.29 µM (active)
same,AC50,[17],15.7 µM (active) and 9.55 µM (active)
same,outcome,[17],inactive
